Results filed as inconclusive are left out. The source made the active and inactive calls. The call rests on the fitted dose curve; in most records, active means well fitted curve in either direction with a large enough effect (not every such curve was filed as active); inconclusive means small, poorly fitted or top-dose-only effect, or another doubt; inactive means flat fitted curve, though single readings scatter.

The target in this assay is Mitogen-activated protein kinase 10 (Mus musculus) (UniProt Q61831). The assay is described as follows: JNK3 AlphaScreen Assay (AID 530).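 Further: kinase came from lysate of stimulated human HepG2 cells.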 Particulars: JNK3 lysate, c-Jun phosphorylation; series mostly up to 57.1 µM. An excerpt: NIH Chemical Genomics Center [NCGC]
NIH Molecular Libraries Screening Centers Network [MLSCN]
The c-jun N-terminal kinase (JNK) family are serine/threonine protein kinases that phosphorylate c-jun, a component of the transcription factor […] (AP-1). JNK kinases are members of the mitogen-activated protein kinase family including the extracellular regulated kinases and p38 kinases. Three JNK genes (JNK 1, 2, and 3) have been identified in humans so far. JNK1 and JNK2 have a broad distribution and JNK3 is primarily found in neuronal tissues and cardiac myocytes.
JNK3 has been under consideration as a target for the treatment of neurodegenerative disorders. […] JNK pathway is also involved in pathological process in a mouse model of Parkinson's disease (Xia et al., 2001).
Given these potential tissue distributions and links to neuroprotection, JNK3 inhibitors should provide useful investigational tools to study the role of this kinase in several diseases including, arthritis, stroke, myocardial infarction, ischemic injury and Parkinson's disease.
A homogeneous AlphaScreen is developed to measure the activity of JNK3. AlphaScreen is a two bead-based proximity-dependent chemical energy transfer luminescent assay platform. The phosphorylation of a biotinylated c-jun substrate by JNK3 can be detected with an antibody raised against phosphorylated c-jun. This process brings streptavidin donor beads and Protein-A acceptor beads to within a proximity range of <200 nm, and subsequently lead a chemical luminescent reaction upon exciting donor beads with 680 nm laser excitation light. Inhibition of JNK3 activity by small molecules and subsequent decrease in the antibody binding to biotinylated c-jun could attenuate or abolish this chemical luminescent reaction.
Yang DD, Kuan CY, Whitmarsh AJ, Rincon M, Zheng TS, Davis RJ, Rakic P and Flavell RA (1997) Absence of excitotoxicity-induced apoptosis in the hippocampus of mice lacking the Jnk3 gene. Nature 389:865-870. [PMID: 9349820]
Herdegen T, Claret FX, Kallunki T, Martin-Villalba A, Winter C, Hunter T, and Karin M (1998) Lasting N-terminal phosphorylation of c-Jun and activation of c-Jun N-terminal kinases after neuronal injury. J.Neurosci. 18:5124-5135. [PMID: 9651196]
Xia XG, Harding T, Weller M, Bieneman A, Uney JB and Schulz JB (2001) Gene transfer of the JNK interacting protein-1 protects dopaminergic neurons in the MPTP model of Parkinson's disease. Proc.Natl.Acad.Sci.U.S.A. 98:10433-10438.
NCGC Assay Protocol Summary:
GST-cJun (1-79) (Stratagene, La Jolla CA, #205145) was biotnylated by PerkinElmer (PerkinElmer-BioSignalInc. Montreal, Canada) and was detectable by the streptavidin Donor beads. Anti-(phospho)cJun (Ser73) antibody was from UpState (Charlottesvilles, VA, #06-659). JNK3-containing lysates were generated from HepG2 cells and pre-activated by interleukin1-beta and tumor necrosis factor alpha. All reagents were stored at -20 C before using. Phosphorylated biotinylated-GST-cJun was recognized by Anti-(phospho)cJun (Ser73) antibody and this process brings acceptor and donor beads together. Therefore JNK3 phosphorylation of cJun can be measured by Alpha reading by EnVision (PerkinElmer, Boston, MA).
The composition of kinase buffer was (in mM) 20 tris- HCl (pH 7.6) 10 MgCl2, 1 DTT, and 0.1 Na3VO4 and 0.01% Tween-20. Beads were diluted in detection buffer containing (in mM) 20 tris-HCl (pH 7.7), 20 NaCl and 80 EDTA and 0.3% BSA. The assay was performed at room temperature. All compounds were screened as titrations from 0.6 nM to 46 uM final concentration. The assay was performed in 1536-well format (white solid bottom and untreated) as follows:
Sequence,Parameter,Value,Description
1,Reagent,3 uL,Biotin-GST-cJun, Anti-(phospho)cJun and pre-activated JNK3-containing lysates
2,Compound,23 nL,Final concentration was 0.6nM to 46uM
3,Time,15 minutes,Room Temperature
4,Reagent,1 uL,ATP final concentration 10uM
6,Reagent,0.5 uL,2ng/well bead mixture
[…]
As for `O=C(O)c1cc(=O)cc(C(=O)O)[nH]1`, the result was inactive. With `Nc1ccc2c3c(cccc13)C(=O)NC2=O`, the molecule was classed as inactive.

As to `COc1ccc(C(=O)NCc2cccnc2)cc1C(=O)NCc1cccnc1`, the molecule was called inactive. With `CC(=O)NCCc1c[nH]c2ccc(O)cc12`, the molecule was called inactive. The same measure for `CN[C@H](CC(=O)O)C(=O)O`: “inactive”; for `O=c1[nH]ccc2c(O)cccc12`: “inactive”. The same measure for `COCc1nc2c([nH]1)c(=O)n(C)c(=O)n2CC(C)C`: “inactive”; for `COc1ccccc1N1CCN(CCCNc2c(C)c(=O)n(C)c(=O)n2C)CC1`: “inactive”; for `COc1cc(CNC(=O)CCCCCCC(C)C)ccc1O`: “inactive”. With `Nc1ncnc2c1c(-c1ccc(Oc3ccccc3)cc1)cn2C1CCCC1`, the outcome was inactive. `COc1cc(CC(=O)O)ccc1O`: the call was inactive. The entry for `NCCCNCCCCNCCCN` is “inactive”; for `COC(=O)[C@H](NC(=O)c1cc(-c2ccccc2)nc2ccccc12)c1ccccc1` it is “inactive”; for `NCCS(=O)O` it is “inactive”. The same measure for `CCCCCCC/C=C\CCCCCCCCC(=O)O`: “inactive”; for `Cc1nc(N=Nc2ccc(C(=O)O)cc2)c(COP(=O)(O)O)c(C=O)c1O`: “inactive”. `NC(=O)c1ccccc1`: the outcome was inactive. As to `Cc1cccc(C(=O)NCN2CCN(c3ccccc3C#N)CC2)c1`, the result was inactive.

As for `CCCCOC(=O)NS(=O)(=O)c1sc(CC(C)C)cc1-c1ccc(Cn2c(CC)nc3c(C)cc(C)nc32)cc1`, the result was inactive. The entry for `O=C(O)C1CCNCC1` is “inactive”.

As for `COc1ccc(NC(=O)c2ccc(-c3ccc(-c4noc(C)n4)cc3C)cc2)cc1N1CCN(C)CC1`, the result was inactive. The entry for `CCn1c(=O)[nH]c2cc(Cl)c(Cl)cc21` is “inactive”; for `CC(=O)C(C)=O` it is “inactive”; for `CCCn1c(=O)c2[nH]c(-c3ccc(S(=O)(=O)O)cc3)nc2n(CCC)c1=O` it is “inactive”. The entry for `C[C@](Cc1ccc(O)c(O)c1)(NN)C(=O)O` is “inactive”. The same measure for `O=C(O)C1=CCCN(CCON=C(c2ccccc2)c2ccccc2)C1`: “inactive”; for `O=S(=O)(c1cccc2c(Cl)cccc12)N1CCCNCC1`: “inactive”; for `O=c1oc(Cl)c(Cl)c2ccccc12`: “inactive”. Take `COc1ccccc1N1CCN(CCCCN2C(=O)c3ccccc3C2=O)CC1`: the molecule was called inactive. As to `NC[C@@H]1O[C@H](c2ccccc2)Cc2c1ccc(O)c2O`, the molecule was classed as inactive. The same measure for `Nc1ncnc2c1ncn2C1CCCC1`: “inactive”. The entry for `O=C(O)C1=CCNCC1` is “inactive”; for `CC[C@H](NC(=O)c1c(C)c(-c2ccccc2)nc2ccccc12)c1ccccc1` it is “inactive”; for `Cc1nc(N=Nc2cc(S(=O)(=O)O)c3cc([N+](=O)[O-])cc(S(=O)(=O)O)c3c2)c(COP(=O)(O)O)c(C=O)c1O` it is “inactive”. The entry for `COc1ccccc1N1CCN(CCCCNC(=O)c2ccc3ccccc3c2)CC1` is “inactive”; for `N#C/C(=C\c1ccc(O)c(O)c1)C(=O)NCCc1ccccc1` it is “inactive”; for `CCCn1c(=O)c2[nH]c(C3CCCC3)nc2n(CCC)c1=O` it is “inactive”.

As to `N=C(N)SCCN`, the outcome was inactive.

For the molecule `Cc1nc2c(OCc3ccccc3)cccn2c1CC#N`, the outcome was inactive. As for `Oc1cc(O)c2c(c1)O[C@H](c1ccc(O)c(O)c1)[C@@H](O)C2`, the outcome was inactive.

For the origin of these results see PubChem BioAssay (NCATS).
